Shown are actives, neighbours in structure and some others; about 2.6% of the full set was active somewhere.
Cruzain noTriton – qHTS Assay for Promiscuous and Specific Inhibitors of Cruzain (without detergent). Cruzipain (Trypanosoma cruzi), P25779. purified cruzain, Z-FR-AMC fluorescence, no detergent. Potency, µM, for inactives: max response, negative = inhibition, usual class: inhibitors. actives 2.3% (n = 200,000);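 also: plate controls were enzyme without inhibitor for no effect and buffer without enzyme for full effect; nearly all actives have a fitted effect of over 40% in size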
Target sequence (P25779 123-467 limits assumed): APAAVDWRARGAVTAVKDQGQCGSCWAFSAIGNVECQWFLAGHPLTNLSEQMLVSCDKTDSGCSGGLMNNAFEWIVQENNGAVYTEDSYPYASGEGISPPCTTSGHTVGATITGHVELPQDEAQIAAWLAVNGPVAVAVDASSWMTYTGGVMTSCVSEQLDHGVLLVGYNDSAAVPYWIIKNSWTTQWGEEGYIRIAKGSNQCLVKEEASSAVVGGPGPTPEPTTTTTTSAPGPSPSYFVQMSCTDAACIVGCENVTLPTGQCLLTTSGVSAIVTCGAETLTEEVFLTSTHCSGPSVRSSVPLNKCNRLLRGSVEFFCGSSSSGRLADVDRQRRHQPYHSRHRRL
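Purified cruzain at 1.5 nM, pre-incubated 15 min with compound at room temperature in 100 mM sodium acetate pH 5.5, 5 mM DTT, 0.00005% Triton X-100. Reaction started with 2 uM Z-FR-AMC; AMC fluorescence increase over 60 s gives rate.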
Cruzain Triton – qHTS Assay for Promiscuous and Specific Inhibitors of Cruzain (with detergent) | AID 1478, 2009 | Potency, µM, inactives show max response, negative = inhibition, hits mostly inhibitors | Cruzipain (Trypanosoma cruzi), P25779 | purified cruzain, Z-FR-AMC fluorescence, 0.01% Triton | actives 0.43% (n = 200,000);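 also: plate controls were neutral wells for no effect and buffer without enzyme for full effect; nearly all actives have a fitted effect of over 40% in size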
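Compounds were screened in titration against cruzain (1.5 nM) with 0.01% Triton X-100 to counter colloidal aggregation. Activity was the AMC fluorescence increase over 60 s after adding 2 uM Z-FR-AMC at pH 5.5.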
* hit, by the source's call; ? = inconclusive. Calls follow the shape of the dose curve; as a rule, active = well fitted curve in the direction sought with a large enough effect; inconclusive = small, poorly fitted or top-dose-only effect, or another doubt; inactive = no such curve, though single readings can be large; an effect the other way counts as inactive or inconclusive. Potency is read from the fitted curve at half-maximal effect.

SMILES	Cruzain noTriton	Cruzain Triton
C/C(=N\Nc1nc(-c2cc(C)ccc2C)cs1)c1cc2c(ccc3ccccc32)oc1=O	7.9µM*	-8%
O=[N+]([O-])c1ccc(N/N=C/c2c[nH]c3ccccc23)cc1	25µM*	-4%
CC[C@@H]1C(c2cccc(Cl)c2)=NN(c2ccc(Br)cc2)[C@H]1C(=O)N1CCOC1=O	?	-3%
CC1=NN(C(N)=S)C(=O)C1N=Nc1ccc(C)cc1C (stereo not given)	?	-17%
Cc1ccc(N2C(=O)c3cccc4c(Oc5ccccc5[N+](=O)[O-])ccc(c34)C2=O)c(C)c1	25µM*	-7%
O=C(Cn1nnc(-c2cccc(C(F)(F)F)c2)n1)NC(=O)NCc1ccco1	16µM*	5%
CCOc1ccc2cc(-c3nnc(Nc4ccccc4F)s3)c(=O)oc2c1	8%	1%
O=S(=O)(c1ccc(N2CCC(c3ccc(Cl)cc3)=N2)cc1)N(CCO)CCO	?	4%
CNc1oc(/C=C/c2ccccc2)nc1C#N	?	25µM*
C=CCNC(=S)N/N=C/c1ccc(-c2cc(Cl)ccc2Cl)o1	7.9µM*	1%
Cc1cnc(Nc2nc3ccccc3o2)nc1C(=O)Nc1cccc(C(F)(F)F)c1	-6%	-2%
Cc1cccc(CSc2nc3c(sc4ccccc43)c(=O)n2CCC(=O)NC(C)C)c1	-4%	4%
c1ccc2c(c1)[nH]c1c(NCC3CCCO3)ncnc12 (stereo not given)	25µM*	-30%
Cc1ccc(CCNC(=O)c2c(C)oc3ncn(CC(C)C)c(=O)c23)cc1	-12%	-3%
COc1ccc(NCc2cc3cc4c(cc3n(CC(=O)Nc3ccc(C)cc3)c2=O)OCO4)cc1	20µM*	-6%
COc1ccc(OC)c(Nc2nc3nonc3nc2N2CCCC(C)C2)c1 (stereo not given)	-13%	-1%
COc1cc(/C=N/Nc2ccc3ccccc3c2)ccc1OC(=O)c1ccco1	25µM*	0%
Cc1nc2c(C(=O)NCCc3ccccc3)cnn2c(C)c1Cc1c(F)cccc1Cl	0%	3%
Cc1nc2c(C(=O)NCc3ccc4c(c3)OCO4)cnn2c(C)c1Cc1ccc(F)cc1Cl	16µM*	-7%
O=c1oc2ccc(Br)cc2cc1-c1csc(-c2ccccc2)n1	-5%	1%
CCCCNC(=O)c1cc2n(n1)C(C(F)(F)F)CC(c1ccccc1)N2 (stereo not given)	?	-2%
COc1ccccc1C(=O)Nc1cc2ccccc2oc1=O	3%	20%
COc1ccc(/C=C(\C#N)c2nc3ccc(C)cc3[nH]2)cc1Oc1ccc(C(F)(F)F)cc1[N+](=O)[O-]	5µM*	-2%
COc1cccc(C(=O)c2c(N)c(-c3nc(-c4ccccc4)cs3)c3ccccn23)c1	10µM*	-2%
CCC12CN3CC(C)(CN(C1)C3c1ccccc1C)C2=O (stereo not given)	-20%	-2%
SMILES	Cruzain noTriton	Cruzain Triton
O=C(Cn1c(=O)c2cccn2c2ccccc21)NCCc1ccccc1	16µM*	-5%
Cc1ccc(CNC(=O)Cn2c(=O)n(Cc3ccccc3)c(=O)c3sc4ccccc4c32)cc1	5%	-1%
Cc1ccc(C)c(CN2C(=O)c3ccccc3S(=O)(=O)c3ccc(C(=O)N(C)C4CCCCC4)cc32)c1	-19%	-2%
Cc1ccc(S(=O)(=O)Nc2ccc3c(c2)CCC3)cc1	-6%	-13%
COc1cc2c(cc1NC(=O)C(C)Sc1nc3ccccc3n1C)oc1ccccc12 (stereo not given)	25µM*	1%
CCC(C=C[C@@H]1OC(=O)C=C[C@H]1C)=C[C@H](C)CC=CC(C)=C[C@@H](C)C(=O)[C@@H](C)[C@H](O)[C@@H](C)CC(C)=CC(=O)O	?	7%
O=c1cc(/N=C/c2coc3c(ccc4ccccc43)c2=O)[nH]c(=S)[nH]1	7.9µM*	-6%
COc1ccc(C)cc1NC(=O)NCc1ccc2c(c1)CCN2C(=O)c1ccccc1	20µM*	-3%
CCOC(=O)c1sc(NC(=O)c2cc(-c3ccc(F)cc3)on2)c(C(=O)OCC)c1C	1%	-1%
C=CCCC(=O)Nc1nc(C)c(-c2csc(Nc3cccc(OC)c3)n2)s1	16µM*	-5%
O=C(CSc1ncnc2scc(-c3ccccc3)c12)N1CCN(c2ccccc2F)CC1	32µM*	-4%
CCOc1ccc(CNC(=O)C2CCCN(S(=O)(=O)c3ccc4c(ccn4C)c3)C2)cc1 (stereo not given)	-9%	-4%
c1ccc2c(c1)OCCOCCOc1ccccc1OCCOCCO2	-3%	-2%
CCSc1nnc2c(n1)OC=Nc1ccc(Br)cc1-2	-16%	-6%

Screening results as filed in PubChem BioAssay.
